Sampled rows, rich in hits. Any-hit rate of the full collection: about 4.1%.
PglD inh – C. jejuni PglD acetyltransferase inhibitors, primary screen, biochemical, DTNB colorimetric, single point. UDP-N-acetylbacillosamine N-acetyltransferase PglD (Campylobacter jejuni). purified PglD enzyme, DTNB colorimetric CoA detection. inhibition, % at 12.5 µM. hit rate 0.098% among 360,000; in the data active = inhibition above about 16%, passing the limit was not always enough
NSD2 HMT inh – NSD2 histone methyltransferase inhibitors, primary screen, biochemical, AlphaScreen, single concentration, set 2; Histone-lysine N-methyltransferase NSD2 (Homo sapiens), O96028; NSD2 peptide methylation, 120 min; inhibition, % at 12.5 µM; hit rate 0.54% among 310,000; in the data active = inhibition above about 50%
ALR inh – inhibitors of human ALR sulfhydryl oxidase, primary screen, biochemical, H2O2 detection, HRP-luminol luminescence, single point. FAD-linked sulfhydryl oxidase ALR (Homo sapiens), P55789. purified ALR, DTT oxidation. inhibition, % (test concentration not listed). hit rate 3.8% among 290,000. AID 485317, 2010;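 active = mean replicate inhibition above about 79%, with every replicate also reaching it, limit read from the data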
F508del corr – F508del CFTR correction, initial screen, CFBE line, single point | CFBE cells, YFP halide quenching; stimulated with forskolin plus potentiator P3; % fluorescence drop versus neutral controls | activity (quench increase), % at 7.58 µM | hit rate 0.36% among 350,000 | AID 720511, 2013;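 active = mean added fluorescence quench of at least 8% versus neutral control, with both replicates also reaching 8%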;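 note: cells transiently co-express mutant CFTR-F508del with the halide-sensitive YFP; corrector assay measuring rescue of mutant channel to the surface after 24 h compound exposure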
HIV Env fusion – inhibitors of HIV-1 Env-driven cell-cell fusion, primary screen, HeLa-JRFL effector, CEM21 target cells, luciferase; hit rate 1.1% among 360,000; AID 651610, 2012; inhibition, % at 12.3 µM;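 active = mean replicate inhibition score of at least 50 and every replicate individually at or above 50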;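 note: 0% = plate neutral controls and 100% = maraviroc near 300 nM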
CASP6 VEID inh – human caspase-6 inhibitors, primary screen, biochemical, VEID-R110 fluorescence, single point, set 2; purified caspase-6, Z-VEID-R110 cleavage fluorescence; inhibition, % at 12.5 µM; P55212; hit rate 0.53% among 350,000; AID 686996, 2013;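 active = mean inhibition across replicates at least about 35%, with every replicate also reaching that limit, limit read from the data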;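 note: 0% = median of neutral control wells and 100% = no fluorescence left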
Target sequence (P55212 24-179 limits assumed): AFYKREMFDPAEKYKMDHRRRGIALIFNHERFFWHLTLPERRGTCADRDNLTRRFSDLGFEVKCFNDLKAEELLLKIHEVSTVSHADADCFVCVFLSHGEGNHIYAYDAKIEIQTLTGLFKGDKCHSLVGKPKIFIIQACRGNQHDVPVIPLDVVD
Target sequence (P55212 194-293 limits assumed): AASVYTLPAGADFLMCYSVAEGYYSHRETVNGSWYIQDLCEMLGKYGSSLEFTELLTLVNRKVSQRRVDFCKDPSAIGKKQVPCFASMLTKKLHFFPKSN
Numbers without * were called inactive; . = no result shown; [ ] = remark or other dose.

SMILES	PglD inh	NSD2 HMT inh	ALR inh	F508del corr	HIV Env fusion	CASP6 VEID inh
CC(C)[C@H](NC(=O)c1ccco1)C(=O)NCc1ccccc1	-1.5	24.3	.	1.3	-0.8	4.8
COC(=O)c1cc(-c2c(C)nn(-c3ccccc3)c2C)n[nH]1	2.1	0.3	85.9*	.	.	.
COc1ccc(N(C(=O)CCl)C(C(=O)NCCc2ccccc2)c2cccs2)cc1Cl (configuration not stated)	.	0.4	3.5	.	41.6	1.5
CCN1CCN(C(=O)c2cccc(S(=O)(=O)Nc3c(C)n(C)n(-c4ccccc4)c3=O)c2)CC1	.	0.7	.	.	.	.
O=C(Cc1ccccc1)N1C[C@@H]2[C@H](c3ccccc31)[C@H](CO)N2C(=O)C1CCCCC1	2.2	.	.	1.8	.	1.3
COc1cc(-c2nnc(COC(=O)c3ccc(C)o3)o2)cc(OC)c1OC	1.1	-0.2	-2.8	3.0	-10.5	35.3*
COc1ccc(OCCOc2ccc(N(C)S(=O)(=O)c3ccccc3)cc2)cc1	0.8	.	1.7	-1.6	1.9	-1.6
CCOC(=O)c1c(C)[nH]c(C(=O)N2CCN(c3ccc(OC)cc3)CC2)c1C	.	6.2	97.9*	-1.1	5.1	1.1
O=S(=O)(NCC[C@H]1CC[C@H](NS(=O)(=O)c2ccccc2Cl)[C@@H](CO)O1)c1ccc(Cl)cc1	-2.2	.	.	-2.8	-4.2[16.7 µM]	2.5
O=c1cc(-c2ccccc2Cl)oc2c(NS(=O)(=O)c3cc(Cl)cc(Cl)c3O)ccc(O)c12	4.1	.	97.2*	.	.	.
Cc1cccc(NCc2nc(-c3ccccc3)no2)c1	1.3	.	91.5*	3.3	-24.3	-0.2
COc1cccc(C(=O)Nc2ccc3c(c2)OC[C@@H](C)N(C(=O)C2CC2)C[C@@H](C)[C@H](OC)CN(C)C3=O)c1	11.1	.	.	-1.9	.	2.2
Cc1ccn2cc(-c3cccc(S(=O)(=O)N4CCCC4)c3)nc2c1	0.3	33.5	97.4*	-2.4	-15.8	1.9
Cc1oc(-c2ccc(Cl)cc2)nc1CS(=O)CC(=O)NCCCN1CCOCC1 (configuration not stated)	-0.8	-9.1	98.5*	-2.6	0.8	-2.1
COc1cc(/C=C/C(=O)OCC(=O)NC(=O)NC(C)(C)C)ccc1O	2.6	0.3	98.9*	-0.6	-7.1	0.1
S=c1[nH]c(-c2ccc(Cl)cc2)cs1	.	2.5	97.1*	.	-12.4	1.1
COc1ccc(-c2cn(CC[C@@H]3CC[C@H](NC(=O)Nc4ccc(F)cc4)[C@H](CO)O3)nn2)cc1	.	.	.	0.3	.	-1.6
CC(=O)Nc1ccc(/C=N\NC(=O)CNS(=O)(=O)c2ccc([N+](=O)[O-])cc2)cc1	-2.5	-1.4	-18.3	-1.7	1.1	7.2
CCN(Cc1ccccc1)c1ccc(/C=N/N=C(N)N)cc1	-0.7	25.3	99.3*	9.9*	-1.2	4.4
Cc1nc2ncnn2c(N2CCCC(C(=O)Nc3ccc4c(c3)CCC4)C2)c1C (configuration not stated)	-0.1	0.9	91.6*	.	78.1*	.
CCn1c(NC(=O)c2ccc(C)cc2)c2ccccc2nc1=O	.	-1.0	95.4*	.	.	.
CCCNC(=O)C[C@@H]1CC[C@@H]2[C@@H](COc3ccc(NC(=O)c4ccc(Cl)cc4)cc3C(=O)N2C)O1	2.6	.	.	-0.4	8.0[16.7 µM]	-1.0
O=C(N/C=C/c1ccco1)NCc1ccccc1	.	20.5	.	0.0	-11.1	41.6*
CNC[C@H]1OCCCC[C@H](C)Oc2ccc(NC(=O)CCC(F)(F)F)cc2C(=O)N([C@@H](C)CO)C[C@H]1C	.	.	.	-4.1	-1.4[16.7 µM]	.

Source: PubChem (Broad Institute)
